Reference: PubChem BioAssay (EPA / NIEHS)
Records with an inconclusive call do not appear. Calls of active or inactive are those of the source. Rule for the calls, unless noted: active = hit-call score of the fitted dose curve at least 0.9, where 1 is the maximum; inactive = score below 0.9.

Assays:
[1] = ATG_CRE_CIS: Attagene CIS-FACTORIAL HepG2 Assay for human cAMP Responsive Element (CRE) binding protein 3 (AID 2282926); settings: HepG2 CRE cis-reporter, Attagene multiplexed mRNA; actives raise or lower the signal
Method in brief: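 Endogenous transcription factor activity read via CRE-regulated reporter transcripts in transfected HepG2 cells. After 24 h exposure, RNA was reverse-transcribed, amplified, fluorescently labelled and sized by capillary electrophoresis; gain or loss fitted against DMSO.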

[2] = target: Aryl hydrocarbon receptor (Homo sapiens) (UniProt P35869); assay: ATG_Ahr_CIS: Attagene CIS-FACTORIAL HepG2 Assay for human Aryl Hydrocarbon Receptor (Ahr) (AID 2282930); settings: HepG2 AhR cis-factorial reporter transcription; actives raise or lower the signal
Method in brief: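 Following 24 h of chemical dosing, transfected HepG2 liver cells with cis-driven reporter units were lysed for RNA; reporter mRNA was quantified via RT-PCR and capillary electrophoresis, and responses fitted bidirectionally from DMSO.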

[3] = target: Hepatocyte nuclear factor 3-beta (Homo sapiens) (UniProt Q9Y261); assay: ATG_FoxA2_CIS: Attagene CIS-FACTORIAL HepG2 Assay for human Forkhead box A2 (FOXA2) (AID 2282942); settings: HepG2 cis-reporter transcription factor activity, 24 h; actives raise or lower the signal
Method in brief: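 In transiently transfected human HepG2 cells, promoter-driven reporter mRNA levels after 24 h chemical exposure are determined via RT-PCR with capillary electrophoresis. DMSO serves as baseline for bidirectional fitting.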

[4] = target: Paired box protein Pax-6 (Homo sapiens) (UniProt P26367); assay: ATG_Pax6_CIS: Attagene CIS-FACTORIAL HepG2 Assay for human Paired Box 6 (PAX6) (AID 2282956); settings: HepG2 CIS-FACTORIAL PAX6 reporter transcription, RNA readout; actives raise or lower the signal
Method in brief: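 DMSO-referenced bidirectional fits of reporter mRNA fluorescence; HepG2 with transient cis-promoter MRTUs, 24 h post-dose, RT-PCR plus capillary electrophoresis detection.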

[5] = target: Transcription factor Sp1 (Homo sapiens) (UniProt P08047); assay: ATG_Sp1_CIS: Attagene CIS-FACTORIAL HepG2 Assay for human Specificity Protein 1 (Sp1) (AID 2282961); settings: HepG2 Sp1 cis-reporter transcription, actives raise or lower the signal
Method in brief: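 Sp1-driven reporter mRNA, read as capillary electrophoresis fluorescence after RT-PCR, in transiently transfected HepG2 cells dosed for 24 h; signal change in either direction relative to DMSO.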

[6] = ATG_SREBP_CIS: Attagene CIS-FACTORIAL HepG2 Assay for human Sterol Regulatory Element Binding (SREBP) (AID 2282962); settings: HepG2 Attagene cis-factorial SREBP reporter, mRNA; actives raise or lower the signal
Method in brief: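 In this cis-format assay, HepG2 liver cells express reporters controlled by promoter elements responsive to native transcription factors. Exposure lasts 24 h; reporter mRNA fluorescence from capillary electrophoresis gives the signal, fitted bidirectionally against DMSO.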

[7] = target: Signal transducer and activator of transcription 3 (Homo sapiens) (UniProt P40763); assay: ATG_STAT3_CIS: Attagene CIS-FACTORIAL HepG2 Assay for human Signal Transducer and Activator of Transcription 3 (STAT3) (AID 2282963); settings: HepG2, Attagene cis-factorial STAT3 reporter transcription; actives raise or lower the signal
Method in brief: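 HepG2, MRTU-transfected, 24 h dosing. RNA → RT → PCR → FAM label → HpaI → CE. Bidirectional fit vs DMSO.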

[8] = ATG_TA_CIS: Attagene CIS-FACTORIAL HepG2 Assay for human TA Basal Promoter (AID 2282964); settings: HepG2 Attagene CIS-factorial TA basal promoter reporter; actives raise or lower the signal
Method in brief: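 Fluorescence from labelled RT-PCR reporter fragments, separated by capillary electrophoresis, gives the signal. Cells: HepG2 transiently carrying multiple reporter units, 24 h chemical dosing. Gain or loss relative to DMSO.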

[9] = ATG_TCF_b_cat_CIS: Attagene CIS-FACTORIAL HepG2 Assay for human T-Cell-Factor with beta-catenin (TCF/b-cat) (AID 2282965); settings: HepG2 TCF/beta-catenin cis-reporter transcription, actives raise or lower the signal
Method in brief: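 In this cis-format system, transfected HepG2 cells report endogenous transcription factor activity. Readout after 24 h exposure is reporter transcript abundance from RT-PCR and capillary electrophoresis, analysed for gain or loss of signal versus DMSO.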

[10] = ATG_TAL_CIS: Attagene CIS-FACTORIAL HepG2 Assay for human TAL Basal Promoter (AID 2282966); settings: HepG2 Attagene cis-factorial TAL promoter reporter; actives raise or lower the signal;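 note: background control endpoint measuring basal TAL promoter reporter mRNA not a specific factor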
Method in brief: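 Background-control endpoint: basal TAL promoter reporter transcripts in transiently transfected HepG2, measured 24 h after dosing. Read-out by RT-PCR with fluorescent primer extension and capillary electrophoresis; gain or loss of signal fitted relative to DMSO.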

[11] = ATG_TGFb_CIS: Attagene CIS-FACTORIAL HepG2 Assay for human Transforming Growth Factor (TGF) (AID 2282967); settings: HepG2 Attagene CIS TGFb reporter, mRNA transcription; actives raise or lower the signal
Method in brief: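 Bidirectional fitting relative to DMSO gave the endpoint. Underlying data: reporter mRNA from HepG2 cells carrying transiently transfected cis-regulated reporter constructs, harvested 24 h after dosing and analyzed by RT-PCR and capillary electrophoresis.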

[12] = ATG_VDRE_CIS: Attagene CIS-FACTORIAL HepG2 Assay for human Vitamin D Receptor Element (VDRE) (AID 2282968); settings: HepG2 VDRE cis-reporter transcription, actives raise or lower the signal
Method in brief: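 Steps: transfect HepG2 with multiple reporter transcription units; dose chemicals 24 h; isolate RNA; RT-PCR; label with 6-FAM primer extension; HpaI digest; capillary electrophoresis. Curves fitted both directions against DMSO.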

[13] = target: X-box-binding protein 1 (Homo sapiens) (UniProt P17861); assay: ATG_Xbp1_CIS: Attagene CIS-FACTORIAL HepG2 Assay for human X-box Binding Protein 1 (XBP1) (AID 2282972); settings: HepG2 XBP1 cis-element reporter, Attagene multiplex; actives raise or lower the signal
Method in brief: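 Changes in reporter transcript abundance, read by RT-PCR and capillary electrophoresis, reflect endogenous transcription factor activity. Transfected HepG2 cells received compound for 24 hours; DMSO defined baseline for bidirectional analysis.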

[14] = ATG_M_32_TRANS: Attagene TRANS-FACTORIAL HepG2 Assay for M32 Transcription Factor (Internal Marker) (AID 2282984; active = hit-call score of the fitted dose curve at least 0.9, where 1 is the maximum); settings: HepG2 Attagene TRANS M32 internal marker reporter
Method in brief: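 After 24 h dosing of transfected HepG2 cells, total RNA was reverse-transcribed, reporter sequences PCR-amplified, 6-FAM labelled by primer extension and HpaI-digested before capillary electrophoresis. Signal increase over DMSO was fitted.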

[15] = target: Transcriptional activator Myb (Homo sapiens) (UniProt P10242); assay: ATG_Myb_CIS: Attagene CIS-FACTORIAL HepG2 Assay for human Myeloblastosis (Myb) Proto-Oncogene Transcription Factor (AID 2282986); settings: HepG2 Attagene CIS-FACTORIAL Myb reporter transcription; actives raise or lower the signal
Method in brief: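 Fluorescence signals from capillary electrophoresis of RT-PCR-amplified reporter cDNA give the read-out. Cells: HepG2 transfected with multiple cis-regulated reporter units. Exposure lasts 24 hours; DMSO defines baseline for gain or loss of signal.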

[16] = target: Nuclear respiratory factor 1 (Homo sapiens) (UniProt Q16656); assay: ATG_NRF1_CIS: Attagene CIS-FACTORIAL HepG2 Assay for human Nuclear Respiratory Factor 1 (NRF1) Orphan Gene (AID 2282987); settings: HepG2 NRF1 cis-element reporter, Attagene multiplex; actives raise or lower the signal
Method in brief: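 Transcriptional reporter readout, one component of a 52-endpoint multiplexed HepG2 panel. Exposure 24 h; mRNA detected via RT-PCR and fluorescent capillary electrophoresis; fitting in both directions against DMSO.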

[17] = ATG_NFI_CIS: Attagene CIS-FACTORIAL HepG2 Assay for human Nuclear Factor I (NFI) (AID 2282989); settings: HepG2 cis-regulatory reporter, NFI response element transcription; actives raise or lower the signal
Method in brief: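 Cells: human liver HepG2, transiently transfected with promoter-regulated reporter transcription units. Exposure 24 h. Detection: fluorescent RT-PCR products separated by capillary electrophoresis, normalised to DMSO negative control.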

[18] = target: Myc proto-oncogene protein (Homo sapiens) (UniProt P01106); assay: ATG_Myc_CIS: Attagene CIS-FACTORIAL HepG2 Assay for human Myelocytomatosis (Myc) Proto-Oncogene Transcription Factor (AID 2282990); settings: HepG2, Attagene cis-reporter transcription factor activity; actives raise or lower the signal
Method in brief: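 DMSO-normalised, bidirectionally fitted reporter mRNA signal. HepG2 cells transfected with cis reporter constructs, treated 24 h; transcripts detected by RT-PCR, 6-FAM primer extension and CE.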

[19] = ATG_NF_kB_CIS: Attagene CIS-FACTORIAL HepG2 Assay for human Nuclear Factor Kappa B (NF-kB) (AID 2282991); settings: HepG2 Attagene cis-factorial NF-kB reporter mRNA; actives raise or lower the signal
Method in brief: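 HepG2, transient multi-reporter transfection, cis promoter elements (endogenous TFs). 24 h exposure. Total RNA → RT → PCR → 6-FAM label → HpaI → CE. Gain/loss vs DMSO.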

[20] = ATG_Oct_MLP_CIS: Attagene CIS-FACTORIAL HepG2 Assay for human Octamer-Binding Transcription Factor (Oct) (AID 2282993); settings: HepG2 Attagene cis-factorial Oct reporter, mRNA; actives raise or lower the signal
Method in brief: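 HepG2, transient MRTU transfection, cis promoter elements; 24 h dosing; RT-PCR/CE fluorescence read-out of reporter mRNA; fit both directions vs DMSO.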

Measured: AC50

Chain of Transcriptional activator Myb (Homo sapiens) (P10242 whole entry, looked up): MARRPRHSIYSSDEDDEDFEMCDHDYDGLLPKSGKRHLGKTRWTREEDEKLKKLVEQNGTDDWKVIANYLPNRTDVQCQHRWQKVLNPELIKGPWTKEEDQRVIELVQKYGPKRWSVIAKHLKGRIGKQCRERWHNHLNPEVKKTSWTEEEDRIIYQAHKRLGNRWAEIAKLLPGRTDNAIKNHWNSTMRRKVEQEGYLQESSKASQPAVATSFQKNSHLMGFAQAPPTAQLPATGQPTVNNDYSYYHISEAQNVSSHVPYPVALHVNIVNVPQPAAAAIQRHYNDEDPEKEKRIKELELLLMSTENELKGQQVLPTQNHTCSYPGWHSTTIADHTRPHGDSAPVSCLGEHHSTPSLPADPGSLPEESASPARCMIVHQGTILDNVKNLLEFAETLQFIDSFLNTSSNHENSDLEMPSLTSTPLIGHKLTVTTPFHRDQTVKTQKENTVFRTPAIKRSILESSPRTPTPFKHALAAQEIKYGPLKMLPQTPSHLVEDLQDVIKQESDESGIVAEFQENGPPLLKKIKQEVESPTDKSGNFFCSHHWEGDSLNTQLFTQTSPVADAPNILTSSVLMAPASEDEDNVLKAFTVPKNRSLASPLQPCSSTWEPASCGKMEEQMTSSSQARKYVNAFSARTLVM
Chain of Nuclear respiratory factor 1 (Homo sapiens) (Q16656 whole entry, looked up): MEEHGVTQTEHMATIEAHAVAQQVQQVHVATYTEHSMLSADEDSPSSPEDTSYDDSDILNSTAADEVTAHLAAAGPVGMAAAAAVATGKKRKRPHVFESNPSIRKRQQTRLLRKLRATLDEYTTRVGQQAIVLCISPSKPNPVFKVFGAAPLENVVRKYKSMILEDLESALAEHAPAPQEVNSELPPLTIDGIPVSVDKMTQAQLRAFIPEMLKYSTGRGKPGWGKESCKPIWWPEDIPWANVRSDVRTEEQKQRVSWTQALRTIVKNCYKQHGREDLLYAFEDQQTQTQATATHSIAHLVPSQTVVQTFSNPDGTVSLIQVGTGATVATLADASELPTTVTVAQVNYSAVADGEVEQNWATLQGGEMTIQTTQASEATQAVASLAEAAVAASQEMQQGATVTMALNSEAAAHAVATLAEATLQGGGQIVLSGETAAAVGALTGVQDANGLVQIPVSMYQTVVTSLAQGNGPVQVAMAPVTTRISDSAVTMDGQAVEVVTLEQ
Chain of Myc proto-oncogene protein (Homo sapiens) (P01106 whole entry, looked up): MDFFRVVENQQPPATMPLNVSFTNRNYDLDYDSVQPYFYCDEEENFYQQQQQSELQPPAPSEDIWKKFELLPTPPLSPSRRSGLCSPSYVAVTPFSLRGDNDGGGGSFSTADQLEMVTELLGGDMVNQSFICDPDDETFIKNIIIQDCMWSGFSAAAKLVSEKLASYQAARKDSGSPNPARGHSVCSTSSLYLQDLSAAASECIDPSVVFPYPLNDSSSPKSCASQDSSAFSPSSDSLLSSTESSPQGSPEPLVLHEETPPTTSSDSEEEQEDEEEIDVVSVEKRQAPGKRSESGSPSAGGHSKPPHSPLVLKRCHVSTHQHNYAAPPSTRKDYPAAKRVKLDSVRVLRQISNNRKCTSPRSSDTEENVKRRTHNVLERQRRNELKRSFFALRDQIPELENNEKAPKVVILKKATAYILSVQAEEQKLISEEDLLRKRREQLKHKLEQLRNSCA
Chain of Aryl hydrocarbon receptor (Homo sapiens) (P35869 whole entry, looked up): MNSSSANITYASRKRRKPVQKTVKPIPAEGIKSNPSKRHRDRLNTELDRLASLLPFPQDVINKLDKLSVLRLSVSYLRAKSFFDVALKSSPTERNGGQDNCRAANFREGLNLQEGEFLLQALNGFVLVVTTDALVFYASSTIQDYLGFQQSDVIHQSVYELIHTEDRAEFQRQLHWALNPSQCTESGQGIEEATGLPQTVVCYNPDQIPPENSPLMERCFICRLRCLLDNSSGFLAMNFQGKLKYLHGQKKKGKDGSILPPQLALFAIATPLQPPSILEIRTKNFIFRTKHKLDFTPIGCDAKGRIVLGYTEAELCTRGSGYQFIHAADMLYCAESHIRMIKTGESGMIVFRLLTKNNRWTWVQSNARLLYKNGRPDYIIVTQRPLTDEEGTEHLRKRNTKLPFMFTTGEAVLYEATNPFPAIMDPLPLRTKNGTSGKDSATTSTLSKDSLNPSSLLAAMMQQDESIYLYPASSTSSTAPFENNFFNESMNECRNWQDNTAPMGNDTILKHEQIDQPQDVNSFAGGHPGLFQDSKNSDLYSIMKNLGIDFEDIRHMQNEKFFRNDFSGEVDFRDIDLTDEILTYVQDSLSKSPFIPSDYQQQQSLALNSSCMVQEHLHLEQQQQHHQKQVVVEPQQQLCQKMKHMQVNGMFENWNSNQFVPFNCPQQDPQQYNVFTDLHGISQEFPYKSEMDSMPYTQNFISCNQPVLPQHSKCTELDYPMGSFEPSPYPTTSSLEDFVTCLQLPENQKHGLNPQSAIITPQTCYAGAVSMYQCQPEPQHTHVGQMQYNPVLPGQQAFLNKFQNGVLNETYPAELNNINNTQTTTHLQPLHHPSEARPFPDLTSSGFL
Chain of Hepatocyte nuclear factor 3-beta (Homo sapiens) (Q9Y261 whole entry, looked up): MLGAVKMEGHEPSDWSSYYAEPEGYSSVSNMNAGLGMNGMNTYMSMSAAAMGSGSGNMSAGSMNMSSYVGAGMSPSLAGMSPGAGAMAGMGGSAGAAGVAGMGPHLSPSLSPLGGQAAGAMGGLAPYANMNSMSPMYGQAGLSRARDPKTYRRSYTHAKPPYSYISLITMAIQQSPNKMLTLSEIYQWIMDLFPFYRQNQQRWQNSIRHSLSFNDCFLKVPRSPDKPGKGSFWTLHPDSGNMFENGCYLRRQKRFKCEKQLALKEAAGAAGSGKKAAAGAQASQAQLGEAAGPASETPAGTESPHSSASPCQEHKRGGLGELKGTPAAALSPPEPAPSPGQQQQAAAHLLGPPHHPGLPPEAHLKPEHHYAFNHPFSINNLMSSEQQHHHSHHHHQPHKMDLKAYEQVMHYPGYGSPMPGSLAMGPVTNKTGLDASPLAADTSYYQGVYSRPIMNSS
Chain of Transcription factor Sp1 (Homo sapiens) (P08047 whole entry, looked up): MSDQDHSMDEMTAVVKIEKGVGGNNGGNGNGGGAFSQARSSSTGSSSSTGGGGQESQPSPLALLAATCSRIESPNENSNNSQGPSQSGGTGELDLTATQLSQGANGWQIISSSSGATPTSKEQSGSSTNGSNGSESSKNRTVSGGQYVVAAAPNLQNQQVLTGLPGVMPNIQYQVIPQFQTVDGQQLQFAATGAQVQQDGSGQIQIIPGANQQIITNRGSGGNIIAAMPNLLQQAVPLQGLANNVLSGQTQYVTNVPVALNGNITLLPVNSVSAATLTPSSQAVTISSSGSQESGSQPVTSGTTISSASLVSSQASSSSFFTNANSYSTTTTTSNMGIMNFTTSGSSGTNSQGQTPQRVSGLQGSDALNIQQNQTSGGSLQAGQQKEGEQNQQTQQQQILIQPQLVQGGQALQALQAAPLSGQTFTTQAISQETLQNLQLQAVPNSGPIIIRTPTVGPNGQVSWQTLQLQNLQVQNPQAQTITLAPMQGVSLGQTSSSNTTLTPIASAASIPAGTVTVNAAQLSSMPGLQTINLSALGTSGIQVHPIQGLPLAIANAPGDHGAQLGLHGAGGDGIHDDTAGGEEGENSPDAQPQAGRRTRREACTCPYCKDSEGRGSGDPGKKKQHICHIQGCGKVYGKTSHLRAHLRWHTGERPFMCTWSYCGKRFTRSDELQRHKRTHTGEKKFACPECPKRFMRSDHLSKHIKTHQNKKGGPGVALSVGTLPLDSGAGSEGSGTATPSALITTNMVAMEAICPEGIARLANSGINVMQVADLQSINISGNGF
Chain of Signal transducer and activator of transcription 3 (Homo sapiens) (P40763 whole entry, looked up): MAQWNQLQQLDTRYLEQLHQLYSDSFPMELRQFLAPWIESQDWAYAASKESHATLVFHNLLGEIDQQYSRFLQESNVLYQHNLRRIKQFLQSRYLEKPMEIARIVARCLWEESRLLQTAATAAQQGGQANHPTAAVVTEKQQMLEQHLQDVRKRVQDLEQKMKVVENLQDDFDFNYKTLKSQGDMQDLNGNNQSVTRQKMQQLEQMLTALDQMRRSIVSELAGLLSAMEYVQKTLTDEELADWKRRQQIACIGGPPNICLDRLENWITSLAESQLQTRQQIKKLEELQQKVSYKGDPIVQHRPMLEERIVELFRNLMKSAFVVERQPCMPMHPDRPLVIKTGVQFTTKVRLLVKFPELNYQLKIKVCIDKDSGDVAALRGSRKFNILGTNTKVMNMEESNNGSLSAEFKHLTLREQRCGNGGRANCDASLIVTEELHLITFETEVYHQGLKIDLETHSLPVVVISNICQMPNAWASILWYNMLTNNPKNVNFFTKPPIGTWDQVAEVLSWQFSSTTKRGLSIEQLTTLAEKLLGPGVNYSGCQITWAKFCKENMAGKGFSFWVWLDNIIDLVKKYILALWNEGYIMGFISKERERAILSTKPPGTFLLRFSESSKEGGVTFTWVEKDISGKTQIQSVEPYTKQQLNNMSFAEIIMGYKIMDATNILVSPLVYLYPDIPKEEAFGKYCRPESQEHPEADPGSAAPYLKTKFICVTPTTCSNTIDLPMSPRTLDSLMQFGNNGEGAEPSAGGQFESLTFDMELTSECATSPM
Chain of Paired box protein Pax-6 (Homo sapiens) (P26367 whole entry, looked up): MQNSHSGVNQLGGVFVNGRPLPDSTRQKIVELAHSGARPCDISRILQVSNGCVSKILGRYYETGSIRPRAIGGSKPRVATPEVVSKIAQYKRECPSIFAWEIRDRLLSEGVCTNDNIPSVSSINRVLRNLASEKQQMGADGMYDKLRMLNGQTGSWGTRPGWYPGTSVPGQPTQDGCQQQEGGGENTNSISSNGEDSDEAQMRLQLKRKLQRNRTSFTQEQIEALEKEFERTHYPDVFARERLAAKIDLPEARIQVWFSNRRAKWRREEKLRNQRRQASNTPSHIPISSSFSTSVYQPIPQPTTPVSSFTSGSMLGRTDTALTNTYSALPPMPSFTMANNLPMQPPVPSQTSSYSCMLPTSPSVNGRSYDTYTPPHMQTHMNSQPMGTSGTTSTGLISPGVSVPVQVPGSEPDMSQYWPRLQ

C=CC(=O)OCC(CC)CCCC (stereo not given)
inactive: [1] | [2] | [3] | [4] | [5] | [6] | [7] | [8] | [9] | [10] | [11] | [12] | [13] | [14] | [15] | [16] | [17] | [18] | [19] | [20]

Cc1ccccc1CCl
inactive: [1] | [2] | [3] | [4] | [5] | [6] | [7] | [8] | [9] | [10] | [11] | [12] | [13] | [14] | [15] | [16] | [17] | [19] | [20]

O=[N+]([O-])O
inactive: [1] | [2] | [4] | [5] | [6] | [7] | [8] | [9] | [10] | [11] | [13] | [15] | [16] | [17] | [20]

[CH3][Sn]([CH3])([Cl])[Cl]
inactive: [1] | [2] | [3] | [4] | [5] | [6] | [7] | [8] | [9] | [10] | [11] | [12] | [13] | [14] | [15] | [16] | [17] | [18] | [19] | [20]

Nc1c(Cl)c(Cl)c(Cl)c(Cl)c1Cl
inactive: [1] | [3] | [4] | [5] | [6] | [7] | [8] | [9] | [10] | [11] | [12] | [13] | [14] | [15] | [16] | [17] | [18] | [20]
active: [2] 31.4 µM

Cc1ccc(N(SC(F)(Cl)Cl)S(=O)(=O)N(C)C)cc1
active: [5] 18.8 µM | [9] 16.6 µM | [12] 14.4 µM | [13] 17 µM | [17] 17.3 µM | [18] 20.3 µM | [20] 17.7 µM
inactive: [1] | [2] | [6] | [7] | [8] | [10] | [11] | [14] | [15] | [16] | [19]

O=[N+]([O-])O.O=[N+]([O-])O.[Cd]
inactive: [2] | [3] | [6] | [8] | [9] | [10] | [11] | [14] | [15]
active: [1] 1.98 µM | [4] 1.79 µM | [5] 1.38 µM | [7] 11.1 µM | [16] 4.62 µM | [17] 2.18 µM | [20] 1.16 µM

C#CC1(O)CCCCC1
inactive: [1] | [2] | [3] | [4] | [5] | [6] | [7] | [8] | [9] | [10] | [11] | [14] | [15] | [16] | [17] | [18] | [19] | [20]
